Assay results taken from PubChem BioAssay (Tox21).
Inconclusive results are not listed. Where a call stands in place of a potency, no number is given. Unmarked numbers belong to inactive results. Active and inactive are the calls of the source. Calls come from the whole dose curve; as a rule, active = well fitted curve in the direction sought with a large enough effect in the repeat runs; inconclusive = weak or mixed curves; inactive = no such curve, though single readings can be large; an effect the other way counts as inactive or inconclusive.

Assay: qHTS RealTime-Glo MT Cell Viability Assay in HepG2 cells - 8 hour (AID 1224873); note: nearly all actives have a fitted effect of over 55% in size
Conditions: RealTime-Glo luminescence; series mostly up to 76.8 µM
Summary of the method: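 Real-time viability: cells seeded at 600 per well together with NanoLuc and cell-permeant prosubstrate, compounds added after 5 h incubation. Luminescence tracked at 0, 8, 16, 24, 32 and 40 h of exposure.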

Question: Which outcome does the source give for `CCOC(=O)C1CC(=O)C(=C(O)C2CC2)C(=O)C1` (centres undefined) here?
Answer: inactive

Question: For `CC(=O)Nc1ccc(C)c(Cl)c1`, which outcome is on record?
Answer: inactive

Question: With `CCCCCCCCc1ccc(S(=O)(=O)O)cc1` as the compound, how does the outcome read?
Answer: inactive

Question: With `CCOC(=O)C(Br)c1ccccc1` (centres undefined) as the compound, how does the outcome read?
Answer: inactive

Question: With `CCOc1ccc2nc(N)sc2c1` as the compound, how does the outcome read?
Answer: inactive

Question: For `CCCC(CCC)(C(=O)OCC)C(=O)OCC`, which outcome is on record?
Answer: inactive

Question: With `CCC/C=C/CO` as the compound, how does the outcome read?
Answer: inactive

Question: Which outcome does the source give for `CC(=O)OC(C)OC(C)=O` here?
Answer: inactive

Question: For `OC[C@H]1O[C@@H](O[C@H]2[C@H](O)[C@@H](O)[C@H](O)O[C@@H]2CO)[C@H](O)[C@@H](O)[C@H]1O`, which outcome is on record?
Answer: inactive

Question: For `CC(C)S`, which outcome is on record?
Answer: inactive

Question: Which outcome does the source give for `Clc1cccc(-c2cc(Cl)cc(Cl)c2)c1` here?
Answer: inactive

Question: For `CCC1(C)NC(=O)NC1=O` (centres undefined), which outcome is on record?
Answer: inactive

Question: With `CCN(CC)CCNC(=O)COc1ccc(Cl)cc1` as the compound, how does the outcome read?
Answer: inactive

Question: For `CN(C)Cc1ccccc1`, which outcome is on record?
Answer: inactive

Question: With `COc1ccc(S(=O)(=O)Nc2nnc(CC(C)C)s2)cc1` as the compound, how does the outcome read?
Answer: inactive

Question: Which outcome does the source give for `O=c1[nH]cnc2c1ncn2[C@@H]1O[C@H](CO)[C@@H](O)[C@H]1O` here?
Answer: inactive

Assay: qHTS RealTime-Glo MT Cell Viability Assay in HEK293 cells - 40 hour (AID 1224874); note: nearly all actives have a fitted effect of over 50% in size
Conditions: RealTime-Glo luminescence; max response: hits give low values
Summary of the method: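 600 HEK293 cells per well, dispensed already mixed with RealTime-Glo MT reagents. Compound dosing came 5 h later. The same wells were read for luminescence at 0, 8, 16, 24, 32 and 40 h of exposure at 37 C.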

Question: For `CN1CCC[C@@H]1Cc1c[nH]c2ccc(CCS(=O)(=O)c3ccccc3)cc12`, which max response is on record?
Answer: 3.35%

Question: For `O=Cc1ccc(F)c(Br)c1`, which max response is on record?
Answer: 3.83%

Question: Which max response does the source give for `Cc1ncc(CO)c(CN)c1O` here?
Answer: 4.15%

Question: Which max response does the source give for `N#CSCC(=O)O` here?
Answer: 0.0274%

Question: With `CCCN(CCC)C(=O)C(CCC(=O)O)NC(=O)c1ccccc1` (centres undefined) as the compound, how does the max response read?
Answer: 3.51%

Question: Which max response does the source give for `CCN[C@H]1CN(CCCOC)S(=O)(=O)c2sc(S(N)(=O)=O)cc21` here?
Answer: -0.402%

Question: With `Cc1ccc(C=O)s1` as the compound, how does the max response read?
Answer: 5.96%

Question: For `COC(=O)C(C)O` (centres undefined), which max response is on record?
Answer: 3.12%

Question: Which max response does the source give for `CCOC(=O)NCCC[Si](OCC)(OCC)OCC` here?
Answer: 4.72%

Question: For `OCc1ccccc1O`, which max response is on record?
Answer: -16.1%

Question: For `O=C(C(Cl)Cl)N1CCOC12CCCCC2`, which max response is on record?
Answer: 12.9%

Question: With `CCN(CC)C(=O)N(CC)CC` as the compound, how does the max response read?
Answer: 4.58%

Question: Which max response does the source give for `O=C1CCCc2ccccc21` here?
Answer: 23.3%

Question: With `COc1ccccc1N1CCN(CCCNc2cc(=O)n(C)c(=O)n2C)CC1` as the compound, how does the max response read?
Answer: -21.2%

Question: With `CC(=O)O[C@H]1CC[C@@]2(C)C(=CC[C@@H]3[C@@H]2CC[C@]2(C)C(C(C)=O)=CC[C@@H]32)C1` as the compound, how does the max response read?
Answer: -20.5%

Question: With `FC(F)(F)C(F)(F)C(F)(F)C(F)(F)C(F)(F)C(F)(F)C(F)(F)C(F)(F)Br` as the compound, how does the max response read?
Answer: -0.235%

Question: With `Cn1cnc2c(F)c(Nc3ccc(Br)cc3Cl)c(C(=O)NOCCO)cc21` as the compound, how does the max response read?
Answer: -9.97%

Question: For `ClC(Cl)Cl`, which max response is on record?
Answer: 6.53%

Question: For `CCCOc1ccc2c(c1)CC[C@@H]1[C@@H]2CC[C@]2(C)C(OC)CC[C@@H]12` (some centres undefined), which max response is on record?
Answer: 6.13%

Question: With `CCN(CC)CC1CCCCN1CC(=O)N1c2ccccc2C(=O)Nc2cccnc21` (centres undefined) as the compound, how does the max response read?
Answer: 0.471%

Question: Which max response does the source give for `O=C(Cl)c1cccc([N+](=O)[O-])c1` here?
Answer: 3.57%

Question: For `Cc1cc(NS(=O)(=O)c2ccc(N)cc2)nc(C)n1`, which max response is on record?
Answer: -0.863%

Question: For `CCCCCCC`, which max response is on record?
Answer: -15.1%

Question: With `CCOC(=O)C1CC(=O)C(=C(O)C2CC2)C(=O)C1` (centres undefined) as the compound, how does the max response read?
Answer: 0.979%

Question: For `CC(=O)Nc1ccc(C)c(Cl)c1`, which max response is on record?
Answer: -13.2%

Question: Which max response does the source give for `CCCCCCCCc1ccc(S(=O)(=O)O)cc1` here?
Answer: -16.1%

Question: Which max response does the source give for `CCOC(=O)C(Br)c1ccccc1` (centres undefined) here?
Answer: 15.2%

Question: Which max response does the source give for `CCOc1ccc2nc(N)sc2c1` here?
Answer: -4.71%

Question: With `CCCC(CCC)(C(=O)OCC)C(=O)OCC` as the compound, how does the max response read?
Answer: 0.553%

Question: Which max response does the source give for `CCC/C=C/CO` here?
Answer: 0.426%

Question: For `CC(=O)OC(C)OC(C)=O`, which max response is on record?
Answer: 0.965%

Question: For `OC[C@H]1O[C@@H](O[C@H]2[C@H](O)[C@@H](O)[C@H](O)O[C@@H]2CO)[C@H](O)[C@@H](O)[C@H]1O`, which max response is on record?
Answer: 0.3%

Question: With `CC(C)S` as the compound, how does the max response read?
Answer: 0.674%

Question: Which max response does the source give for `Clc1cccc(-c2cc(Cl)cc(Cl)c2)c1` here?
Answer: -9.77%

Question: Which max response does the source give for `CCC1(C)NC(=O)NC1=O` (centres undefined) here?
Answer: -2.11%

Question: With `CCN(CC)CCNC(=O)COc1ccc(Cl)cc1` as the compound, how does the max response read?
Answer: 2.3%

Question: For `CN(C)Cc1ccccc1`, which max response is on record?
Answer: 7.47%

Question: For `COc1ccc(S(=O)(=O)Nc2nnc(CC(C)C)s2)cc1`, which max response is on record?
Answer: 6.93%

Question: For `O=c1[nH]cnc2c1ncn2[C@@H]1O[C@H](CO)[C@@H](O)[C@H]1O`, which max response is on record?
Answer: 1.22%

Assay: A CellTox Green Cytotoxicity Assay to monitor cytotoxicity in HEK293 cells - 24 hour (AID 1224875); note: nearly all actives have a fitted effect of over 45% in size; note: potency is the fitted concentration of half-maximal effect
Conditions: CellTox Green fluorescence; series mostly up to 76.8 µM
Summary of the method: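 Dead-cell fluorescence measured kinetically: asymmetric cyanine dye, HEK293, 600 cells/well, 5 h settle, 23 nL cpd/DMSO, 37 C, reads 0–40 h every 8 h.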

Question: For `CN1CCC[C@@H]1Cc1c[nH]c2ccc(CCS(=O)(=O)c3ccccc3)cc12`, which Potency is on record?
Answer: inactive

Question: Which Potency does the source give for `O=Cc1ccc(F)c(Br)c1` here?
Answer: inactive

Question: With `Cc1ncc(CO)c(CN)c1O` as the compound, how does the Potency read?
Answer: inactive

Question: With `N#CSCC(=O)O` as the compound, how does the Potency read?
Answer: inactive

Question: For `CCCN(CCC)C(=O)C(CCC(=O)O)NC(=O)c1ccccc1` (centres undefined), which Potency is on record?
Answer: inactive

Question: With `CCN[C@H]1CN(CCCOC)S(=O)(=O)c2sc(S(N)(=O)=O)cc21` as the compound, how does the Potency read?
Answer: inactive

Question: For `Cc1ccc(C=O)s1`, which Potency is on record?
Answer: 43.6 µM (active)

Question: For `COC(=O)C(C)O` (centres undefined), which Potency is on record?
Answer: inactive

Question: With `CCOC(=O)NCCC[Si](OCC)(OCC)OCC` as the compound, how does the Potency read?
Answer: inactive

Question: For `OCc1ccccc1O`, which Potency is on record?
Answer: inactive

Question: With `O=C(C(Cl)Cl)N1CCOC12CCCCC2` as the compound, how does the Potency read?
Answer: inactive

Question: For `CCN(CC)C(=O)N(CC)CC`, which Potency is on record?
Answer: inactive

Question: Which Potency does the source give for `O=C1CCCc2ccccc21` here?
Answer: inactive

Question: Which Potency does the source give for `COc1ccccc1N1CCN(CCCNc2cc(=O)n(C)c(=O)n2C)CC1` here?
Answer: inactive

Question: Which Potency does the source give for `CC(=O)O[C@H]1CC[C@@]2(C)C(=CC[C@@H]3[C@@H]2CC[C@]2(C)C(C(C)=O)=CC[C@@H]32)C1` here?
Answer: inactive

Question: With `FC(F)(F)C(F)(F)C(F)(F)C(F)(F)C(F)(F)C(F)(F)C(F)(F)C(F)(F)Br` as the compound, how does the Potency read?
Answer: inactive

Question: For `Cn1cnc2c(F)c(Nc3ccc(Br)cc3Cl)c(C(=O)NOCCO)cc21`, which Potency is on record?
Answer: inactive

Question: For `ClC(Cl)Cl`, which Potency is on record?
Answer: inactive

Question: With `CCCOc1ccc2c(c1)CC[C@@H]1[C@@H]2CC[C@]2(C)C(OC)CC[C@@H]12` (some centres undefined) as the compound, how does the Potency read?
Answer: inactive

Question: With `CCN(CC)CC1CCCCN1CC(=O)N1c2ccccc2C(=O)Nc2cccnc21` (centres undefined) as the compound, how does the Potency read?
Answer: inactive

Question: For `O=C(Cl)c1cccc([N+](=O)[O-])c1`, which Potency is on record?
Answer: inactive

Question: Which Potency does the source give for `Cc1cc(NS(=O)(=O)c2ccc(N)cc2)nc(C)n1` here?
Answer: inactive

Question: With `CCCCCCC` as the compound, how does the Potency read?
Answer: inactive

Question: For `CCOC(=O)C1CC(=O)C(=C(O)C2CC2)C(=O)C1` (centres undefined), which Potency is on record?
Answer: inactive

Question: For `CC(=O)Nc1ccc(C)c(Cl)c1`, which Potency is on record?
Answer: inactive

Question: With `CCCCCCCCc1ccc(S(=O)(=O)O)cc1` as the compound, how does the Potency read?
Answer: 48.6 µM (active)

Question: Which Potency does the source give for `CCOC(=O)C(Br)c1ccccc1` (centres undefined) here?
Answer: inactive

Question: Which Potency does the source give for `CCOc1ccc2nc(N)sc2c1` here?
Answer: inactive

Question: For `CCCC(CCC)(C(=O)OCC)C(=O)OCC`, which Potency is on record?
Answer: inactive

Question: Which Potency does the source give for `CCC/C=C/CO` here?
Answer: inactive

Question: With `CC(=O)OC(C)OC(C)=O` as the compound, how does the Potency read?
Answer: inactive

Question: For `OC[C@H]1O[C@@H](O[C@H]2[C@H](O)[C@@H](O)[C@H](O)O[C@@H]2CO)[C@H](O)[C@@H](O)[C@H]1O`, which Potency is on record?
Answer: inactive

Question: For `CC(C)S`, which Potency is on record?
Answer: inactive

Question: With `Clc1cccc(-c2cc(Cl)cc(Cl)c2)c1` as the compound, how does the Potency read?
Answer: 42.1 µM (active)

Question: For `CCC1(C)NC(=O)NC1=O` (centres undefined), which Potency is on record?
Answer: inactive

Question: For `CCN(CC)CCNC(=O)COc1ccc(Cl)cc1`, which Potency is on record?
Answer: inactive

Question: For `CN(C)Cc1ccccc1`, which Potency is on record?
Answer: inactive

Question: For `COc1ccc(S(=O)(=O)Nc2nnc(CC(C)C)s2)cc1`, which Potency is on record?
Answer: inactive

Question: For `O=c1[nH]cnc2c1ncn2[C@@H]1O[C@H](CO)[C@@H](O)[C@H]1O`, which Potency is on record?
Answer: inactive
